Laboratory results taken from the supplement of paper PMC6089552.
“And” between values parts separate entries of the source, which are not always exact repeats. Equal entries are not always repeated. The campaign covered roughly 3,200 compounds. About 300 (9.4%) showed activity. Only a selection was taken, and actives are over-represented in it overall.

Test system: A673/TR/shEF
Assay: cell viability (LOESS-normalised, relative to median of negative controls) (log2 ratio); higher = more viable cells (less compound effect), active = hit call of the paper (over 3 MAD below the median)
Settings: treatment time: 72 h
Summary of the method: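 Doxycycline, present or absent from 24 h before compounds, was used to induce EWS-FLI1 shRNA knockdown in A673/TR/shEF Ewing sarcoma cells at 1,500 per well in 384-well plates. Cells then received library compounds at two or more concentrations, or DMSO controls, for three days. Viability was measured by CellTiter-Glo luminescence on an Envision reader, and per-plate LOESS correction, division by the negative-control median and log2 transformation followed.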

[1] = 0.25 µM, library screen: screen1, EWS-FLI1 expression: high (no doxycycline)
[2] = 0.25 µM, library screen: screen1, EWS-FLI1 expression: low (doxycycline-induced shRNA knockdown)
[3] = 2.5 µM, library screen: screen1, EWS-FLI1 expression: high (no doxycycline)
[4] = 2.5 µM, library screen: screen1, EWS-FLI1 expression: low (doxycycline-induced shRNA knockdown)
[5] = 0.25 µM, library screen: screen2, EWS-FLI1 expression: high (no doxycycline)
[6] = 0.25 µM, library screen: screen2, EWS-FLI1 expression: low (doxycycline-induced shRNA knockdown)
[7] = 2.5 µM, library screen: screen2, EWS-FLI1 expression: high (no doxycycline)
[8] = 2.5 µM, library screen: screen2, EWS-FLI1 expression: low (doxycycline-induced shRNA knockdown)
[9] = 0.103 µM, library screen: screen3, EWS-FLI1 expression: high (no doxycycline)
[10] = 0.103 µM, library screen: screen3, EWS-FLI1 expression: low (doxycycline-induced shRNA knockdown)
[11] = 0.308 µM, library screen: screen3, EWS-FLI1 expression: high (no doxycycline)
[12] = 0.308 µM, library screen: screen3, EWS-FLI1 expression: low (doxycycline-induced shRNA knockdown)
[13] = 0.926 µM, library screen: screen3, EWS-FLI1 expression: high (no doxycycline)
[14] = 0.926 µM, library screen: screen3, EWS-FLI1 expression: low (doxycycline-induced shRNA knockdown)
[15] = 2.8 µM, library screen: screen3, EWS-FLI1 expression: high (no doxycycline)
[16] = 2.8 µM, library screen: screen3, EWS-FLI1 expression: low (doxycycline-induced shRNA knockdown)
[17] = 8.3 µM, library screen: screen3, EWS-FLI1 expression: high (no doxycycline)
[18] = 8.3 µM, library screen: screen3, EWS-FLI1 expression: low (doxycycline-induced shRNA knockdown)
[19] = 25 µM, library screen: screen3, EWS-FLI1 expression: high (no doxycycline)
[20] = 25 µM, library screen: screen3, EWS-FLI1 expression: low (doxycycline-induced shRNA knockdown)
[21] = 0.025 µM, library screen: screen2, EWS-FLI1 expression: high (no doxycycline)
[22] = 0.025 µM, library screen: screen2, EWS-FLI1 expression: low (doxycycline-induced shRNA knockdown)
[23] = 25 µM, library screen: screen2, EWS-FLI1 expression: high (no doxycycline)
[24] = 25 µM, library screen: screen2, EWS-FLI1 expression: low (doxycycline-induced shRNA knockdown)

Measured: cell viability (log2)

COc1ccccc1NC1CC(C)N(C(=O)c2ccc(C)cc2)c2c(C)cccc21 (centres undefined)
inactive: [1] 0.107 | [2] 0.0693 | [3] 0.128 | [4] 0.111

CCCN(CCC)C(=O)C(CCC(=O)O)NC(=O)c1ccccc1 (centres undefined)
inactive: [1] 0.188 | [2] 0.0317 | [5] 0.129 | [6] 0.0785 | [3] 0.223 | [4] 0.0771 | [7] 0.121 | [8] 0.115

Nc1ccc(C(=O)NCC(=O)O)cc1
inactive: [1] 0.0323 | [2] 0.126 | [3] 0.15 | [4] 0.151

CC(C)C[C@H](NC(=O)[C@H](CCC(=O)O)NC(=O)CNC(=O)c1ccc(/C=C/C(=O)O)cc1)C(N)=O
active: 0.025 µM, library screen: screen1, EWS-FLI1 expression: high (no doxycycline) -0.138
inactive: 0.025 µM, library screen: screen1, EWS-FLI1 expression: low (doxycycline-induced shRNA knockdown) 0.0951 | [1] -0.0717 | [2] 0.0592 | [3] -0.0597 | [4] 0.0308 | 25 µM, library screen: screen1, EWS-FLI1 expression: high (no doxycycline) -0.00491 | 25 µM, library screen: screen1, EWS-FLI1 expression: low (doxycycline-induced shRNA knockdown) -0.0971

CC(=O)O[C@@H]1CC2C(C)(C)C(=O)CC[C@]2(C)C2CC[C@]3(C)C(=CC(=O)O[C@H]3c3ccoc3)[C@@]21C (some centres undefined)
inactive: [1] 0.0774 | [2] 0.142 | [3] 0.182 | [4] 0.164

CCCCC(=O)N(Cc1ccc(-c2ccccc2-c2nn[nH]n2)cc1)[C@H](C(=O)O)C(C)C
inactive: [9] 0.0298 | [10] -0.0095 | [11] 0.124 | [12] 0.0801 | [13] 0.0765 | [14] 0.054 | [15] 0.0694 | [16] 0.124 | [17] 0.00201 | [18] 0.078 | [19] 0.137 | [20] 0.104

COc1ccc(/C=C/C(=O)O)cc1OC
inactive: [1] -0.00585 | [2] -0.00138 | [3] 0.164 | [4] 0.0104

CC(C)N1C(=O)C(=Cc2cccs2)SC1=S
inactive: [1] 0.108 | [2] 0.0522 | [3] 0.148 | [4] 0.0877

O=C1CC[C@]23/C=C/C(=O)NCCCCNCCCNC(=O)/C=C/c4ccc(c2c4)O[C@@H]3C1
inactive: [1] 0.0958 | [2] 0.0883 | [3] 0.0986 | [4] 0.157

COc1cc([C@@H]2c3cc4c(cc3[C@@H](O[C@@H]3O[C@@H]5CO[C@@H](c6cccs6)O[C@H]5[C@H](O)[C@H]3O)[C@H]3COC(=O)[C@H]23)OCO4)cc(OC)c1O
active: [1] -0.797 | [2] -0.349 | [11] -0.326 | [13] -0.931 | [14] -0.262 | [3] -1.74 | [4] -0.557 | [15] -1.32 | [16] -0.472 | [17] -2.12 | [18] -0.477 | [19] -3.07 | [20] -0.784
inactive: [9] -0.0319 | [10] -0.00588 | [12] -0.0159

COc1cc([C@@H]2c3cc4c(cc3[C@@H](O[C@@H]3O[C@@H]5CO[C@@H](C)O[C@H]5[C@H](O)[C@H]3O)[C@H]3COC(=O)[C@H]23)OCO4)cc(OC)c1O
active: [3] -0.176 | [7] -0.711 | [15] -0.212 | [17] -0.857 | [18] -0.166 | [19] -1.25 | [20] -0.367
inactive: [9] 0.16 | [10] 0.0754 | [1] 0.0215 | [2] 0.0298 | [5] 0.197 | [6] 0.0698 | [11] 0.0781 | [12] 0.0446 | [13] 0.0107 | [14] 0.0985 | [4] 0.00733 | [8] 0.00714 | [16] -0.0251

CCCC(CC)CCOC(=O)COc1cc(Cl)c(Cl)cc1Cl (centres undefined)
inactive: [1] 0.0358 | [2] 0.0314 | [3] 0.0377 | [4] 0.068

NCCCC(N)CC(=O)NCC1NC(=O)C(CO)NC(=O)C(N)CNC(=O)C(C2CCN=C(N)N2)NC(=O)/C(=C/NC(N)=O)NC1=O (centres undefined)
inactive: [1] 0.0914 | [2] 0.117 | [3] 0.124 | [4] 0.0772

CC1=C(C(=O)OCCOc2ccccc2)C(c2coc3ccccc3c2=O)C2=C(CCCC2=O)N1 (centres undefined)
inactive: [1] 0.0678 | [2] -0.0908 | [3] 0.0965 | [4] 0.143

COc1cc2nc(N3CCN(C(=O)C4=C[C@H]5C=C[C@@H]4CC5)CC3)nc(N)c2cc1OC
inactive: [5] 0.165 | [6] 0.0668 | [7] 0.132 | [8] 0.0728

NCCCCC(N)C(=O)NC(Cc1c[nH]c2ccccc12)C(=O)NC(CCCCN)C(=O)O (centres undefined)
inactive: [1] 0.0147 | [2] 0.0512 | [3] 0.141 | [4] 0.0544

COC(=O)c1c(OC)cc2c(c1C)Oc1c(Cl)c(OC(C)=O)c(Cl)c(C)c1C(=O)O2
inactive: [1] 0.0846 | [2] 0.126 | [3] 0.0897 | [4] 0.152

COC(=O)C1=C(C)N=c2sc(=Cc3cccnc3)c(=O)n2C1c1ccccc1 (centres undefined)
inactive: [1] 0.123 | [2] 0.0677 | [3] 0.0796 | [4] 0.107

Cn1c(=O)[nH]c2nc[nH]c2c1=O
inactive: [1] 0.0262 | [2] 0.135 | [3] 0.103 | [4] 0.0812

O=c1nc[nH]c2nc[nH]c12
inactive: [1] 0.00725 | [2] -0.0191 | [3] 0.152 | [4] 0.0891

S=c1nc[nH]c2nc[nH]c12
inactive: [21] 0.182 | [22] 0.0993 | [9] 0.0192 | [10] 0.0459 | [1] -0.0045 | [2] -0.00406 | [5] 0.161 | [6] 0.00291 | [11] 0.144 | [12] 0.158 | [13] 0.0964 | [14] 0.0595 | [4] 0.0219 | [7] -0.00564 | [8] 0.0787 | [15] 0.036 | [16] 0.0694 | [17] -0.147 | [18] 0.036 | [24] 0.0432 | [20] 0.056
active: [3] -0.186 | [23] -0.312 | [19] -0.314

Cn1c(=O)c2[nH]cnc2n(C)c1=O
inactive: [9] 0.139 | [10] 0.0982 | [1] 0.0899 | [2] 0.0721 | [5] 0.105 and -0.0181 | [6] 0.0369 and 0.0406 | [11] 0.11 | [12] 0.14 | [13] 0.146 | [14] 0.0819 | [3] 0.127 | [4] 0.0623 | [7] 0.259 and 0.0738 | [8] 0.0969 and 0.00951 | [15] 0.155 | [16] 0.129 | [17] 0.11 | [18] 0.0762 | [19] 0.117 | [20] 0.0984

O=C(/C=C/c1ccc(-c2cccc(Cl)c2)o1)c1ccco1
inactive: [1] 0.127 | [2] 0.15 | [3] 0.147 | [4] 0.194

Nc1nc(=S)c2[nH]cnc2[nH]1
active: [3] -0.318 | [7] -0.33 | [17] -0.323 | [23] -0.96 | [24] -0.163 | [19] -0.834
inactive: [21] 0.0835 | [22] 0.0155 | [9] 0.132 | [10] 0.0451 | [1] 0.0575 | [2] 0.137 | [5] 0.0679 | [6] 0.0691 | [11] 0.156 | [12] 0.137 | [13] 0.118 | [14] 0.102 | [4] 0.0456 | [8] -0.0263 | [15] 0.0258 | [16] 0.111 | [18] 0.0181 | [20] 0.027

COc1cc2ccc(=O)oc2c(OC)c1OC
inactive: [1] 0.24 | [2] 0.119 | [3] 0.156 | [4] 0.115

CC(C)/C(O)=C1/C(=O)O[C@@H](c2ccoc2)[C@]2(C)C(O)[C@@H](O)[C@@]34OC5(C)OC67CC(C)(C(O)[C@]6(O)[C@@H](O)[C@]3(O5)C12)[C@H](CC(=O)O)[C@]74C (some centres undefined)
inactive: [1] 0.0599 | [2] 0.0645 | [3] 0.0749 | [4] 0.047

COC(=O)C1=C(C)NC2=C(C(=O)CCC2)C1c1coc2ccccc2c1=O (centres undefined)
inactive: [1] 0.109 | [2] 0.0579 | [3] 0.125 | [4] 0.0379

CC(=O)O[C@@H]1CC2C(C)(C)[C@@H](O)CC[C@]2(C)C2CC[C@@]3(C)[C@H](c4ccoc4)OC(=O)[C@H]4O[C@]43[C@@]21C (some centres undefined)
inactive: [1] 0.0735 | [2] 0.138 | [3] 0.203 | [4] 0.158

CCOc1cc(/C=C2\SC(=S)N(CCS(=O)(=O)O)C2=O)ccc1O
inactive: [1] -0.00487 | [2] 0.0852 | [3] 0.0865 | [4] 0.0812

CN1CCN(c2nc3ccccn3c(=O)c2/C=C2\SC(=S)N(CCc3ccccc3)C2=O)CC1
inactive: [1] -0.00293 | [2] 0.00861 | [3] 0.0344 | [4] 0.124

C[C@H](CCC(=O)O)[C@H]1CC[C@H]2[C@@H]3CC[C@@H]4CCCC[C@]4(C)[C@H]3CC[C@]12C
inactive: [1] 0.0641 | [2] -0.0159 | [3] 0.109 | [4] -0.0358
